Experimental data as given in PubChem BioAssay (NCI).
Values joined by “and” are separate entries in the source; they are usually repeats but may differ in a detail not shown here. Equal values may be shown once. This is part of a sample that, as a whole, favours compounds with a hit. Of some 83,000 tested, about 20% had one in any assay.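 The endpoint reported here, percent growth, reads 100 for growth as untreated, 0 for no net growth and -100 for all cells dead.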 Active and inactive are the calls of the source. How the source made its calls: active means growth percent below 10; inactive means the rest.

Each molecule was assayed on HL-60(TB) leukemia (assay: NCI-60 one-dose screen, 48 h (100 = growth as untreated, 0 = no growth, -100 = all killed)). Conditions: 10 µM unless noted.

SMILES	growth
CC(=O)Nc1c(I)c(NC(C)=O)c(I)c(C(=O)O)c1I	92.4% (inactive) and 95.8% (inactive)
CCC[C@H](N[C@@H](C)C(=O)N1[C@H](C(=O)O)C[C@@H]2CCCC[C@@H]21)C(=O)OCC	116% (inactive)
CCOC(=O)Cn1c(O)c(N=Nc2ccc(S(N)(=O)=O)cc2)c2cc(Br)ccc21	96.2% (inactive)
Cc1ccc(/C=C2\CN(C(=O)OC(C)(C)C)C/C(=C\c3ccc(C)cc3)C2=O)cc1	41.9% (inactive)
OCc1n(Cc2ccc3ccccc3c2)cc[n+]1Cc1ccc2ccccc2c1	6.82% (active)
C=C1CC[C@@H]2[C@](C)(COC(C)=O)[C@H](OC(C)=O)CC[C@@]2(C)[C@@H]1CC(Sc1ccccc1)C1=CCOC1=O (stereo partly drawn)	-46.5% (active)
CCCCN1C(=O)/C(=c2\sc3n(c2=O)C2C(NN=3)N(CC)C(=O)N2CC)c2ccccc21 (stereo not drawn)	-52.2% (active)
CN1CCN(Cn2nc(-c3cc(F)c(Cl)cc3Cl)n(/N=C/c3ccc(N(C)C)cc3)c2=S)CC1	83.1% (inactive)
COc1ccc(C(=O)c2ccc(OC)c(OC)c2OC)cc1	22.3% (inactive) and -8.89% (active)
Cc1nc2nc(C(F)(F)F)[nH]c2nc1C	98.8% (inactive)
CCS/C(Nc1ccccc1)=C(\C#N)C(=O)N/N=C/c1ccc(Cl)cc1Cl	-31.4% (active)
O=S(=O)(NCCNc1cc(-c2c(-c3cccc(O)c3)nc3sccn23)ccn1)c1ccc(C(F)(F)F)cc1	15.7% (inactive)
C=C1NC(=O)C(C(C)CC)NC(=O)C2CSCC(NC(=O)CCC(=O)O)C(=O)NC(Cc3ccccc3)C(=O)NC(C)C(=O)NC(CC(C)CC)C(=O)NC(C(=O)NC(Cc3ccccc3)C(=O)N3CCCC3C(=O)N2)C(C)OC(=O)C(CO)NC(=O)C(C(O)COC)N(C)C(=O)C(C(C)C)NC(=O)C(CC(C)CC)NC1=O (stereo not drawn)	-26.8% [6 µM] (active)
